Laboratory results taken from PubChem BioAssay (EPA / NIEHS).
Active and inactive are the calls of the source. How the source made its calls: active means hit-call score of the fitted dose curve at least 0.9, where 1 is the maximum; inactive means score below 0.9.

What was measured:
[1] = read-out: Pselectin, SELP (gene 6403); assay: BSK_4H_Pselectin: BioMAP Diversity Plus: 4H Assay for Pselectin Biomarker Activity (AID 2283026); settings: primary human endothelial cells (HUVEC); actives raise or lower the signal
Outline: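 ELISA of surface P-selectin on HUVEC, 24 h after dosing, with parallel SRB staining (0.1% after 10% TCA fixation, 560 nm) for overt cytotoxicity. Activity fitted in both directions relative to DMSO.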

[2] = BSK_4H_SRB: Viability Assessment in the BioMAP Diversity Plus: 4H Assay (AID 2283027); settings: primary human endothelial cells (HUVEC);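 further: cells exposed to compound for 24 h before staining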;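 on AC50: curves fitted both ways versus DMSO so AC50 may be loss or gain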
Outline: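 Cytotoxicity read-out in primary human endothelial cells: after 24 h compound exposure, cells were TCA-fixed (10%), stained with 0.1% SRB and absorbance taken at 560 nm. Values fitted in both directions relative to DMSO.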

[3] = BSK_BE3C_SRB: Viability Assessment in the BioMAP Diversity Plus: BE3C Assay (AID 2283028); settings: primary human bronchial epithelial cells;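 on AC50: fitted both ways so AC50 may mark signal gain or loss versus DMSO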
Outline: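 Cytotoxicity read-out: SRB (0.1%) staining of TCA-fixed (10%) human lung bronchial epithelial cells, absorbance 560 nm, 24 h post-dosing. Curves fitted both directions relative to DMSO.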

[4] = read-out: Thrombomodulin, THBD (gene 7056); assay: BSK_3C_Thrombomodulin: BioMAP Diversity Plus: 3C Assay for Thrombomodulin Biomarker Activity (AID 2283029); settings: primary human endothelial cells (HUVEC); actives raise or lower the signal
Outline: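 ELISA measurement of thrombomodulin on HUVEC surface 24 h after chemical dosing; activity fitted in both directions relative to DMSO vehicle.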

[5] = read-out: Urokinase-type plasminogen activator receptor (uPAR), PLAUR (gene 5329); assay: BSK_4H_uPAR: BioMAP Diversity Plus: 4H Assay for Urokinase-type plasminogen activator receptor (uPAR) Biomarker Activity (AID 2283030); settings: primary human endothelial cells (HUVEC); actives raise or lower the signal
Outline: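 uPAR level read by ELISA on HUVEC cultures (BioMAP 4H) 24 h post-dosing, analyzed for gain or loss relative to DMSO. Parallel SRB staining assessed overt cytotoxicity.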

[6] = read-out: Vascular endothelial growth factor receptor 2 (Homo sapiens) (UniProt P35968); assay: BSK_4H_VEGFRII: BioMAP Diversity Plus: 4H Assay for Vascular endothelial growth factor receptor 2 (VEGFR2) Biomarker Activity (AID 2283031); settings: primary human endothelial cells (HUVEC); actives raise or lower the signal;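 on AC50: cell-surface VEGFR2 protein level quantified by ELISA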
Outline: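 Measured by ELISA after 24 h of compound treatment: VEGFR2 on primary human umbilical vein endothelial cells, fitted in both directions relative to DMSO. Parallel cultures received SRB staining (560 nm) for overt cytotoxicity.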

[7] = read-out: Human Leukocyte Antigen - DR isotype (HLADR), HLA-DRA (gene 3122); assay: BSK_BE3C_HLADR: BioMAP Diversity Plus: BE3C Assay for Human Leukocyte Antigen - DR isotype (HLADR) Biomarker Activity (AID 2283032); settings: primary human bronchial epithelial cells; actives raise or lower the signal
Outline: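 Cell-surface HLA-DR ELISA readout at 24 h after dosing in the BE3C primary human lung bronchial epithelial system; gain or loss of signal against DMSO, with parallel sulforhodamine B staining of total protein for overt cytotoxicity.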

[8] = read-out: Vascular cell adhesion molecule 1 (VCAM1), VCAM1 (gene 7412); assay: BSK_4H_VCAM1: BioMAP Diversity Plus: 4H Assay for Vascular cell adhesion molecule 1 (VCAM1) Biomarker Activity (AID 2283033); settings: primary human endothelial cells (HUVEC); actives raise or lower the signal
Outline: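 VCAM-1 ELISA read 24 h after chemical dosing of HUVEC in the BioMAP 4H system, with gain or loss of signal fitted relative to DMSO. Parallel SRB staining (560 nm) checked overt cytotoxicity.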

[9] = read-out: Interferon-gamma inducible Protein 10 (IP10), CXCL10 (gene 3627); assay: BSK_BE3C_IP10: BioMAP Diversity Plus: BE3C Assay for Interferon-gamma inducible Protein 10 (IP10) Biomarker Activity (AID 2283034); settings: primary human bronchial epithelial cells; actives raise or lower the signal
Outline: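 IP-10 quantified by ELISA in human primary bronchial epithelial cell cultures at 24 hours post-dosing. Gain or loss of signal fitted relative to DMSO; parallel SRB staining assessed overt cytotoxicity.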

[10] = read-out: Monokine induced gamma interferon (MIG), CXCL9 (gene 4283); assay: BSK_BE3C_MIG: BioMAP Diversity Plus: BE3C Assay for Monokine induced gamma interferon (MIG) Biomarker Activity (AID 2283035); settings: primary human bronchial epithelial cells; actives raise or lower the signal
Outline: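 ELISA quantified MIG after 24 h exposure of primary bronchial epithelial cultures, analysed in both directions relative to DMSO. Cytotoxicity tracked in parallel cultures by sulforhodamine B staining.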

Measured: AC50

CC(C)(C)OOC(C)(C)CCC(C)(C)OOC(C)(C)C
inactive: all assays above

O=Cc1ccco1
not listed: [10]
inactive: all other assays above

CC(C)(C)OOC(=O)c1ccccc1
not listed: [10]
inactive: all other assays above

O=C1CCCO1
not listed: [10]
inactive: all other assays above

CCCCCCCCOC(=O)c1ccc(C(=O)OCCCCCCCC)c(C(=O)OCCCCCCCC)c1
inactive: all assays above

OCCOCCO
inactive: all assays above

CC(O)CCO (configuration not stated)
not listed: [10]
inactive: all other assays above

CCC12COCN1COC2
not listed: [10]
inactive: all other assays above

O=C(N[C@H](c1ccccc1)[C@@H]1CN2CCC1CC2)c1c(Cl)ccc(C(F)(F)F)c1Cl
active: [3] 27.4 µM | [4] 29.7 µM | [5] 17.3 µM | [7] 39.7 µM | [9] 21.9 µM | [10] 49 µM
inactive: [1] | [2] | [6] | [8]

Nc1ccc(N=Nc2ccccc2)cc1
active: [2] 13.1 µM
not listed: [10]
inactive: all other assays above

CS(=O)(=O)NC(=O)c1cc(Oc2ccc(C(F)(F)F)cc2Cl)ccc1[N+](=O)[O-]
not listed: [10]
inactive: all other assays above

COC(=O)Nc1nc2ccccc2[nH]1
active: [2] 14.5 µM | [5] 8.56 µM
not listed: [10]
inactive: all other assays above

O=C(Nc1ccccc1)c1ccccc1I
inactive: all assays above

Nc1ccc(Cc2ccc(N)cc2)cc1
not listed: [10]
inactive: all other assays above

N#CC(Br)Br
not listed: [10]
inactive: all other assays above

C[C@]12C=CC3=C4CCC(=O)C=C4CC[C@H]3[C@@H]1CC[C@@H]2O
active: [5] 16 µM | [9] 29.2 µM
not listed: [10]
inactive: all other assays above

[Cl-].[Cl-].[Hg+2]
active: [1] 33 µM | [2] 20 µM | [3] 34.7 µM | [5] 30 µM | [7] 30.2 µM | [8] 29.7 µM | [9] 34.9 µM | [10] 36.5 µM
inactive: [4] | [6]

O=[N+]([O-])C(Br)(CO)CO
active: [1] 20 µM | [2] 20 µM | [5] 31.7 µM | [8] 27.1 µM
not listed: [10]
inactive: all other assays above

ClC1=C(Cl)[C@]2(Cl)[C@H]3[C@H]([C@@H]4C=C[C@H]3C4)[C@@]1(Cl)C2(Cl)Cl
active: [1] 24.1 µM | [2] 33.3 µM | [5] 32.3 µM | [6] 29.4 µM | [8] 33.9 µM | [9] 30.3 µM
inactive: [3] | [4] | [7] | [10]

CO[C@@H]1[C@H](OC(=O)NC(=O)CCl)CC[C@]2(CO2)[C@H]1[C@@]1(C)O[C@@H]1CC=C(C)C
active: [1] 2.09 µM | [7] 7.85 µM | [8] 6.62 µM | [9] 9.12 µM
not listed: [10]
inactive: all other assays above
